Results as given in PubChem BioAssay (EPA / NIEHS).
Several values for one entry are separate records, joined by “and”; a condition that tells them apart may be missing. Equal entries are not always repeated. Activity calls are given as the source filed them. How the source made its calls: active means hit-call score of the fitted dose curve at least 0.9, where 1 is the maximum; inactive means score below 0.9.

Assay: ATG_TCF_b_cat_CIS: Attagene CIS-FACTORIAL HepG2 Assay for human T-Cell-Factor with beta-catenin (TCF/b-cat) (AID 2282965)
Conditions: HepG2 TCF/beta-catenin cis-reporter transcription, actives raise or lower the signal
Procedure, shortened: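 Cells of the HepG2 line carry transiently transfected reporter units whose promoters respond to endogenous factors. Twenty-four hours post-dosing, reporter mRNA induction is measured by fluorescent RT-PCR and capillary electrophoresis, with DMSO as baseline.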
With `c1ccc2c(c1)CCC2` the outcome was “inactive”. With `CC(C)(C)c1ccc(O)c(O)c1` the outcome was “inactive”. For `CN(Cc1cnc2nc(N)nc(N)c2n1)c1ccc(C(=O)N[C@@H](CCC(=O)O)C(=O)O)cc1`, the outcome was “inactive”. With `CCCCCCCCCCCC(=O)NCCCN(C)C` the AC50 was 17.5 µM (active). In the case of `O=C1c2ccc(O)c(O)c2C(=O)c2c(O)ccc(O)c21`, the outcome is reported as “inactive”. In the case of `Cc1ccc(C(=O)c2ccccc2)cc1`, the outcome is reported as “inactive”. For `Nc1ccc(O)c(C(=O)O)c1`, the outcome was “inactive”. For `CCCCc1oc2ccccc2c1C(=O)c1cc(I)c(OCCN(CC)CC)c(I)c1`, the outcome was “inactive”. For `O=C(O)C(F)(F)OC(F)(F)C(F)(F)OC(F)(F)C(F)(F)OC(F)(F)C(F)(F)C(F)(F)C(F)(F)F`, the AC50 was 25.9 µM (active) and 24.4 µM (active). With `CC[N+](CC)(CC)Cc1ccccc1` the outcome was “inactive”. With `O=C1Cc2ccccc2N1c1c(Cl)cccc1Cl` the outcome was “inactive”. For `CN(C)c1ccc(C(=C2C=CC(=[N+](C)C)C=C2)c2ccccc2)cc1`, the AC50 was 2.07 µM (active) and 2.43 µM (active). In the case of `CCCCC(CC)C(=O)OCCOCCOCCOCCOC(=O)C(CC)CCCC` (centres undefined), the outcome is reported as “inactive”. With `c1cnc2c(c1)ccc1cccnc12` the outcome was “inactive”. In the case of `CN(C)CCOC(c1ccccc1)c1ccccc1`, the outcome is reported as “inactive”. For `C[C@]12CC[C@@H]3c4ccc(O)cc4CC[C@H]3[C@@H]1CC[C@@H]2OC(=O)CCC1CCCC1`, the outcome was “inactive”. For `Cc1cc(=O)oc2cc(O)ccc12`, the outcome was “inactive”. With `FC(OC(F)(F)C(F)(F)C(F)(F)F)C(F)(F)F` (centres undefined) the outcome was “inactive”. For `COCN(COC)c1nc(N(COC)COC)nc(N(COC)COC)n1`, the outcome was “inactive”. For `CC=O`, the outcome was “inactive”. For `CCCCCCCCCCCCCCC`, the outcome was “inactive”. In the case of `Cc1ccccc1C(OCCN(C)C)c1ccccc1` (centres undefined), the outcome is reported as “inactive”. In the case of `CC(=O)Nc1ccc(O)cc1`, the outcome is reported as “inactive”. With `CC(C)CCOCCC(C)C` the outcome was “inactive”. In the case of `CCc1ccccc1O`, the outcome is reported as “inactive”. With `O=P(O)(O)CCC(F)(F)C(F)(F)C(F)(F)C(F)(F)C(F)(F)C(F)(F)F` the outcome was “inactive”. With `Nc1ccn([C@@H]2O[C@H](CO)[C@@H](O)C2O)c(=O)n1` (some centres undefined) the outcome was “inactive”. With `O=C(CCCN1CCC(O)(c2ccc(Cl)cc2)CC1)c1ccc(F)cc1` the outcome was “inactive”. In the case of `CC1=NN(c2ccccc2)C(=O)C1`, the outcome is reported as “inactive”. With `O=S(=O)(c1ccc(OCc2ccccc2)cc1)c1ccccc1O` the AC50 was 54.4 µM (active). For `CC(C)C=O`, the outcome was “inactive”. In the case of `Cc1ccc(S(=O)(=O)O)cc1`, the outcome is reported as “inactive”. In the case of `Cc1cc(Cc2cc(C)cc(C(C)(C)C)c2O)c(O)c(C(C)(C)C)c1`, the AC50 is reported as 180 µM (active). For `Cc1ccc(N=Nc2c(O)ccc3ccccc23)c(C)c1`, the outcome was “inactive”. For `O=C1OC(=O)c2cc(-c3ccc4c(c3)C(=O)OC4=O)ccc21`, the outcome was “inactive”. With `O=C1c2ccccc2C(=O)c2c(O)c(O)cc(O)c21` the outcome was “inactive”. With `CCC(=O)O` the outcome was “inactive”.

Assay: ATG_TAL_CIS: Attagene CIS-FACTORIAL HepG2 Assay for human TAL Basal Promoter (AID 2282966);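 further: background control endpoint measuring basal TAL promoter reporter mRNA not a specific factor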
Conditions: HepG2 Attagene cis-factorial TAL promoter reporter; actives raise or lower the signal
Procedure, shortened: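 HepG2 cells were transiently transfected with promoter-driven multiplexed reporter units and dosed for 24 h. Reporter mRNA was measured by RT-PCR with capillary electrophoresis fluorescence; bidirectional fits used DMSO as baseline, serving as a background control.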
In the case of `c1ccc2c(c1)CCC2`, the outcome is reported as “inactive”. In the case of `CC(C)(C)c1ccc(O)c(O)c1`, the outcome is reported as “inactive”. In the case of `CN(Cc1cnc2nc(N)nc(N)c2n1)c1ccc(C(=O)N[C@@H](CCC(=O)O)C(=O)O)cc1`, the outcome is reported as “inactive”. With `CCCCCCCCCCCC(=O)NCCCN(C)C` the outcome was “inactive”. With `O=C1c2ccc(O)c(O)c2C(=O)c2c(O)ccc(O)c21` the outcome was “inactive”. In the case of `Cc1ccc(C(=O)c2ccccc2)cc1`, the outcome is reported as “inactive”. With `Nc1ccc(O)c(C(=O)O)c1` the outcome was “inactive”. With `CCCCc1oc2ccccc2c1C(=O)c1cc(I)c(OCCN(CC)CC)c(I)c1` the AC50 was 26.1 µM (active). With `O=C(O)C(F)(F)OC(F)(F)C(F)(F)OC(F)(F)C(F)(F)OC(F)(F)C(F)(F)C(F)(F)C(F)(F)F` the outcome was “inactive”. In the case of `CC[N+](CC)(CC)Cc1ccccc1`, the outcome is reported as “inactive”. For `O=C1Cc2ccccc2N1c1c(Cl)cccc1Cl`, the outcome was “inactive”. With `CN(C)c1ccc(C(=C2C=CC(=[N+](C)C)C=C2)c2ccccc2)cc1` the outcome was “inactive”. In the case of `CCCCC(CC)C(=O)OCCOCCOCCOCCOC(=O)C(CC)CCCC` (centres undefined), the outcome is reported as “inactive”. For `c1cnc2c(c1)ccc1cccnc12`, the outcome was “inactive”. In the case of `CN(C)CCOC(c1ccccc1)c1ccccc1`, the outcome is reported as “inactive”. For `C[C@]12CC[C@@H]3c4ccc(O)cc4CC[C@H]3[C@@H]1CC[C@@H]2OC(=O)CCC1CCCC1`, the outcome was “inactive”. With `Cc1cc(=O)oc2cc(O)ccc12` the outcome was “inactive”. In the case of `FC(OC(F)(F)C(F)(F)C(F)(F)F)C(F)(F)F` (centres undefined), the outcome is reported as “inactive”. With `COCN(COC)c1nc(N(COC)COC)nc(N(COC)COC)n1` the outcome was “inactive”. In the case of `CC=O`, the outcome is reported as “inactive”. In the case of `CCCCCCCCCCCCCCC`, the outcome is reported as “inactive”. For `Cc1ccccc1C(OCCN(C)C)c1ccccc1` (centres undefined), the outcome was “inactive”. With `CC(=O)Nc1ccc(O)cc1` the outcome was “inactive”. For `CC(C)CCOCCC(C)C`, the outcome was “inactive”. For `CCc1ccccc1O`, the outcome was “inactive”. In the case of `O=P(O)(O)CCC(F)(F)C(F)(F)C(F)(F)C(F)(F)C(F)(F)C(F)(F)F`, the outcome is reported as “inactive”. With `Nc1ccn([C@@H]2O[C@H](CO)[C@@H](O)C2O)c(=O)n1` (some centres undefined) the outcome was “inactive”. In the case of `O=C(CCCN1CCC(O)(c2ccc(Cl)cc2)CC1)c1ccc(F)cc1`, the AC50 is reported as 53.8 µM (active). With `CC1=NN(c2ccccc2)C(=O)C1` the outcome was “inactive”. With `O=S(=O)(c1ccc(OCc2ccccc2)cc1)c1ccccc1O` the outcome was “inactive”. With `CC(C)C=O` the outcome was “inactive”. With `Cc1ccc(S(=O)(=O)O)cc1` the outcome was “inactive”. For `Cc1cc(Cc2cc(C)cc(C(C)(C)C)c2O)c(O)c(C(C)(C)C)c1`, the outcome was “inactive”. In the case of `Cc1ccc(N=Nc2c(O)ccc3ccccc23)c(C)c1`, the outcome is reported as “inactive”. In the case of `O=C1OC(=O)c2cc(-c3ccc4c(c3)C(=O)OC4=O)ccc21`, the outcome is reported as “inactive”. With `O=C1c2ccccc2C(=O)c2c(O)c(O)cc(O)c21` the outcome was “inactive”. With `CCC(=O)O` the outcome was “inactive”.
